This note sets out measurements from PubChem BioAssay.

Values without a mark were called inactive.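 Rule for the calls, unless noted: active = inhibition over a set limit, the all-compound mean plus 3 SD, in both replicate runs; inconclusive = over that limit in just one replicate run; inactive = at or under that limit in both runs.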 Inconclusive results are not listed.

A short description of one assay: viability of PTEN-null HCT116 cells – cell-based, HCT116 clonal line, CellTiter-Glo, pilot screen (AID 824;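 active = viability at or below 27.92% in each of two runs, the all-compound median minus 4 SD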;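 note: 0% = 20 µM Hyamine control and 100% = vehicle cell control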). The settings on record: HCT116 PTEN-deleted viability, 60 h, at 10 µM, hits give low values.
As to `CCOc1ccc(-n2c(Cc3cc(=O)[nH]c(=O)[nH]3)nnc2SCC(=O)NC2CCCC2)cc1`, the viability was 100%.

As for `Cc1cccc(CSc2nnc(-c3ccccn3)n2N)c1`, the viability is 94.4%.

Regarding `CC1(C)C(c2ccc(Cl)cc2)=[N+]([O-])C2(CCCC/C2=N\O)N1O` (stereo not drawn), the viability is 94.2%.

For `COc1ccc(OCc2nnc3n2N=C(c2ccc(OC)cc2)CS3)cc1`, the viability was 66.4%.

Consider `COc1ccc(-c2ccc(=O)n(CC(=O)N3CCN(c4ccccc4OC)CC3)n2)cc1`, for which the viability was 92.9%.

Take `CC(C)=CC1C(C(=O)Nc2ccc(Br)cn2)C1(C)C` (stereo not drawn): the viability was 63.2%.

Consider `Cc1ccc(-n2c(C)cc(C(=O)OCC(=O)N(C)C3CCS(=O)(=O)C3)c2C)cc1` (stereo not drawn), for which the viability was 91.1%.

Regarding `CC(C)Cc1ccc(C#N)c(SCC(N)=O)n1`, the viability was 92.1%.

As to `Cc1csc2nc(CNS(=O)(=O)N(C)C)cn12`, the viability was 99.1%.

Regarding `CN(C)c1ccc(NC(=O)c2cccc(N3C(=O)CCC3=O)c2)cc1`, the viability was 100%.

On to `Cn1c(Cn2c(=O)sc3ccccc32)nnc1SCc1cccnc1`, for which the viability is 97.1%.

As to `CCCn1c(=S)[nH]c2cc(C(=O)NCC3CCCO3)ccc2c1=O` (stereo not drawn), the viability is 86.5%.

Take `O=C(Nc1nnc(-c2ccc3c(c2)OCCO3)o1)c1ccc(Cc2ccccc2)cc1`: the viability is 40.9%.

Turning to `COc1ccccc1OCC(=O)NC1CCCCCC1`, the viability was 88.8%.

`COc1cccc(-n2c(=O)[nH]cc(C(=O)Nc3ccc(NC(C)=O)cc3)c2=O)c1`: the viability was 96.6%.

`CCCC1(C(=O)O)NC(c2ccccc2O)C2C(=O)N(c3cccc(Cl)c3)C(=O)C21` (stereo not drawn): the viability is 94.5%.

For `CCCC(=O)NCCCCNC(=O)CCC`, the viability was 101%.

As for `CCc1ccccc1NC1c2ccccc2C(=O)N1Cc1ccco1` (stereo not drawn), the viability is 84.8%.

As for `CC(C)C(NS(=O)(=O)c1ccc2c(c1)oc(=O)n2C)C(=O)N1CCN(c2ccccc2F)CC1` (stereo not drawn), the viability was 83.1%.

On to `CC1(C)NC(C)(C)c2nonc2/C1=N\O`, for which the viability is 102%.

For `CC(C)NS(=O)(=O)c1ccc2c(c1)oc(=O)n2C`, the viability is 98.7%.

Turning to `CCn1c(SCC(=O)Nc2nnc(C)s2)nc2c(c1=O)SC(C)C2` (stereo not drawn), the viability was 96.6%.

With `CCOc1ccccc1N1C(=O)CC(Nc2ccc(N3CCOCC3)cc2)C1=O` (stereo not drawn), the viability was 101%.

On to `COc1ccc(-n2nnc3c(=O)n(CC(=O)OCc4ccccc4)cnc32)cc1`, for which the viability is 99.9%.

On to `O=C(Cn1cc2c(n1)CCCC2)NCc1cccc(Cl)c1`, for which the viability is 99.3%.

`Cc1cc2cc(CNC(=O)Cc3cccs3)ccc2n1C`: the viability is 69%.

As to `c1ccc(-c2noc(CN3CCN(c4ccccc4)CC3)n2)cc1`, the viability was 97.3%.

For the compound `O=C(CC1Sc2ncnn2C1=O)Nc1ccc(Br)cc1` (stereo not drawn), the viability is 100%.

With `COc1ccc(C2NC(=O)NC(O)(C(F)(F)F)C2C(=O)c2ccc(C)cc2)cc1` (stereo not drawn), the viability is 95.1%.

On to `Cc1c(C(=O)Nc2ccc(F)cc2)oc2ccc(S(=O)(=O)N3CCCC3)cc12`, for which the viability is 96%.

As for `O=C(Nn1nnnc1Nc1ccccc1)C12CC3CC(CC(C3)C1)C2`, the viability is 86.5%.

In the case of `Cn1c(=O)n(C)c2cc(CN3C(=O)OC(C)(C)C3(C)O)ccc21` (stereo not drawn), the viability was 95.2%.

In the case of `CCOC(=O)N1CCC(NC(=O)CS(=O)(=O)Cc2nc(-c3ccc(C)cc3)oc2C)CC1`, the viability was 81.3%.

For `COc1ccc(O)c(C(=O)c2cnn(C(=O)c3cc(C)oc3C)c2)c1`, the viability was 88.7%.

Turning to `Cn1nnnc1SCc1ccc(F)cc1`, the viability is 108%.

`O=C(Nc1ccccc1Cl)N1CCN(c2ccc3nnc(-c4ccccc4)n3n2)CC1`: the viability was 74.8%.

In the case of `Cc1nc2sc(C(c3cccs3)N3CCN(Cc4ccccc4)CC3)c(O)n2n1` (stereo not drawn), the viability was 89.8%.

With `COc1ccc(Cc2nnc(-c3cccc(C)c3)o2)cc1OC`, the viability was 84.4%.

On to `COc1ccc(NC(=O)CN(c2cc(C)cc(C)c2)S(=O)(=O)c2c(C)n[nH]c2C)cc1`, for which the viability was 94.6%.

A further assay in a line: RAM pathway blockade in budding yeast – dse1pr::URA3 reporter, 5-FOA selection, pilot screen (AID 869).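 Note: 0% = DMSO wells with no growth and 100% = 10 µM 1-NA-PP1 with full growth; RAM network block rescues cells from 5-FOA so hits raise OD615 growth.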 As to conditions: S. cerevisiae dse1pr::URA3 5-FOA growth, OD615, 2 d; at 10 µM; hits give high values; strain carries analog-sensitive mutant Cbk1 kinase.
As to `CCOc1ccc(-n2c(Cc3cc(=O)[nH]c(=O)[nH]3)nnc2SCC(=O)NC2CCCC2)cc1`, the inhibition is -1.29%.

As to `Cc1cccc(CSc2nnc(-c3ccccn3)n2N)c1`, the inhibition was 0.655%.

In the case of `CC1(C)C(c2ccc(Cl)cc2)=[N+]([O-])C2(CCCC/C2=N\O)N1O` (stereo not drawn), the inhibition was 0.555%.

As to `COc1ccc(OCc2nnc3n2N=C(c2ccc(OC)cc2)CS3)cc1`, the inhibition is 2.15%.

Regarding `COc1ccc(-c2ccc(=O)n(CC(=O)N3CCN(c4ccccc4OC)CC3)n2)cc1`, the inhibition is 1.15%.

For `CC(C)=CC1C(C(=O)Nc2ccc(Br)cn2)C1(C)C` (stereo not drawn), the inhibition was 3.15%.

For the compound `Cc1ccc(-n2c(C)cc(C(=O)OCC(=O)N(C)C3CCS(=O)(=O)C3)c2C)cc1` (stereo not drawn), the inhibition is 0.955%.

As for `CC(C)Cc1ccc(C#N)c(SCC(N)=O)n1`, the inhibition is 2.18%.

`Cc1csc2nc(CNS(=O)(=O)N(C)C)cn12`: the inhibition is 0.875%.

Consider `CN(C)c1ccc(NC(=O)c2cccc(N3C(=O)CCC3=O)c2)cc1`, for which the inhibition was -0.005%.

Regarding `Cn1c(Cn2c(=O)sc3ccccc32)nnc1SCc1cccnc1`, the inhibition was 1.83%.

In the case of `CCCn1c(=S)[nH]c2cc(C(=O)NCC3CCCO3)ccc2c1=O` (stereo not drawn), the inhibition was 1.96%.

Regarding `O=C(Nc1nnc(-c2ccc3c(c2)OCCO3)o1)c1ccc(Cc2ccccc2)cc1`, the inhibition was 1.59%.

As for `COc1ccccc1OCC(=O)NC1CCCCCC1`, the inhibition was -0.49%.

In the case of `COc1cccc(-n2c(=O)[nH]cc(C(=O)Nc3ccc(NC(C)=O)cc3)c2=O)c1`, the inhibition is 3.3%.

On to `CCCC1(C(=O)O)NC(c2ccccc2O)C2C(=O)N(c3cccc(Cl)c3)C(=O)C21` (stereo not drawn), for which the inhibition was 0.955%.

For `CCCC(=O)NCCCCNC(=O)CCC`, the inhibition is 0.09%.

As for `CCc1ccccc1NC1c2ccccc2C(=O)N1Cc1ccco1` (stereo not drawn), the inhibition was 2.31%.

`CC(C)C(NS(=O)(=O)c1ccc2c(c1)oc(=O)n2C)C(=O)N1CCN(c2ccccc2F)CC1` (stereo not drawn): the inhibition is 1.75%.

For `CC1(C)NC(C)(C)c2nonc2/C1=N\O`, the inhibition was 1.34%.

As to `CC(C)NS(=O)(=O)c1ccc2c(c1)oc(=O)n2C`, the inhibition is -0.14%.

As to `CCn1c(SCC(=O)Nc2nnc(C)s2)nc2c(c1=O)SC(C)C2` (stereo not drawn), the inhibition was 2.4%.

Turning to `CCOc1ccccc1N1C(=O)CC(Nc2ccc(N3CCOCC3)cc2)C1=O` (stereo not drawn), the inhibition is 1.6%.

For `COc1ccc(-n2nnc3c(=O)n(CC(=O)OCc4ccccc4)cnc32)cc1`, the inhibition is 1.19%.

For the compound `O=C(Cn1cc2c(n1)CCCC2)NCc1cccc(Cl)c1`, the inhibition was 1.62%.

For `Cc1cc2cc(CNC(=O)Cc3cccs3)ccc2n1C`, the inhibition was 3.38%.

In the case of `c1ccc(-c2noc(CN3CCN(c4ccccc4)CC3)n2)cc1`, the inhibition is 0.125%.

`O=C(CC1Sc2ncnn2C1=O)Nc1ccc(Br)cc1` (stereo not drawn): the inhibition was 1.93%.

With `COc1ccc(C2NC(=O)NC(O)(C(F)(F)F)C2C(=O)c2ccc(C)cc2)cc1` (stereo not drawn), the inhibition was 0.56%.

In the case of `Cc1c(C(=O)Nc2ccc(F)cc2)oc2ccc(S(=O)(=O)N3CCCC3)cc12`, the inhibition is 3.88%.

In the case of `O=C(Nn1nnnc1Nc1ccccc1)C12CC3CC(CC(C3)C1)C2`, the inhibition was 2.17%.

Regarding `Cn1c(=O)n(C)c2cc(CN3C(=O)OC(C)(C)C3(C)O)ccc21` (stereo not drawn), the inhibition was 0.09%.

With `CCOC(=O)N1CCC(NC(=O)CS(=O)(=O)Cc2nc(-c3ccc(C)cc3)oc2C)CC1`, the inhibition was 0.44%.

In the case of `COc1ccc(O)c(C(=O)c2cnn(C(=O)c3cc(C)oc3C)c2)c1`, the inhibition is 2.02%.

As to `Cn1nnnc1SCc1ccc(F)cc1`, the inhibition was 1.25%.

As for `O=C(Nc1ccccc1Cl)N1CCN(c2ccc3nnc(-c4ccccc4)n3n2)CC1`, the inhibition was 0.435%.

In the case of `Cc1nc2sc(C(c3cccs3)N3CCN(Cc4ccccc4)CC3)c(O)n2n1` (stereo not drawn), the inhibition is -0.06%.

`COc1ccc(Cc2nnc(-c3cccc(C)c3)o2)cc1OC`: the inhibition is 1.84%.

As for `COc1ccc(NC(=O)CN(c2cc(C)cc(C)c2)S(=O)(=O)c2c(C)n[nH]c2C)cc1`, the inhibition is 0.955%.
